Assay outcomes deposited in PubChem BioAssay by Broad Institute.
Tg IFNy HTS: T. gondii growth inhibition under IFN-gamma; Toxoplasma gondii growth in IFN-gamma-treated host cells; stronger effect = lower value; activity change, negative = inhibition, % (no concentration beside the values); 69,000 compounds, 3.8% hits; AID 1259416; in the data active means activity change below about -70%, passing the limit was not always enough;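 further: host cells are HeLa cells infected with Toxoplasma gondii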
The depositor's hits bear a star; ! = a repeat was not active. The entries come from a sample that favours hits as a whole.

Results for C=CCOCC12CCCOC1CCN(S(=O)(=O)c1cn(C)cn1)C2 (centres undefined) ?
Tg IFNy HTS: 4

Results for COCCN1C(=O)CCc2cc(NS(=O)(=O)c3ccc4c(c3)OCCO4)ccc21 ?
Tg IFNy HTS: 88

What do the screens show for `O=c1c2ccccc2oc2ccc(Cl)cc12`?
Tg IFNy HTS: 150

What do the screens show for `CC1CCN(c2ccc(C(C)NC(=O)c3ccc(-n4cnnc4)cc3Cl)cc2)CC1` (centres undefined)?
Tg IFNy HTS: -11

How did CCOc1ccccc1-c1nc(Cc2noc(-c3ccccc3)n2)c(C)o1 do in these assays?
Tg IFNy HTS: -101*

What do the screens show for `CC(CCCC(C)(C)O)CCN1CCC2(CC1)C(=O)NCCCN2C` (centres undefined)?
Tg IFNy HTS: 7

Results for COC(=O)c1c(NCc2ccc(C)o2)c2cccc(Cl)c2[nH]c1=O ?
Tg IFNy HTS: -62

Results for O=C(c1cccc(F)c1)N1CCc2c([nH]c3ccccc23)C1c1ccccc1 (centres undefined) ?
Tg IFNy HTS: -46

What do the screens show for `COc1ccc(C(O)c2nccc3cc(OC)c(OC)cc23)cc1OC` (centres undefined)?
Tg IFNy HTS: 0

What do the screens show for `CCCS(=O)(=O)N1C[C@H](OCc2ccccn2)[C@@H]2COC[C@@H]21`?
Tg IFNy HTS: 108

What do the screens show for `COc1ccc(C(=O)Nc2ccc(N3CCCC3)cc2)cc1OC`?
Tg IFNy HTS: -5

What do the screens show for `Cc1ccc(S(=O)(=O)N(C)c2cncc(C(=O)N3CCC(Cc4ccccc4)CC3)c2)cc1`?
Tg IFNy HTS: -96*

Results for Cc1nn(C)c(C)c1-c1ccnc(NCCN2CCN(C(C)C)CC2)n1 ?
Tg IFNy HTS: -2

What do the screens show for `CC[C@@H](C(=O)O)[C@@H]1O[C@@H]([C@@H](C)[C@H](O)[C@H](C)C(=O)[C@H](CC)[C@H]2O[C@]3(C=C[C@@H](O)[C@]4(CC[C@@](C)(C5CC[C@](O)(CC)[C@H](C)O5)O4)O3)[C@H](C)C[C@@H]2C)[C@@H](C)C[C@H]1C` (some centres undefined)?
Tg IFNy HTS: -81*

How did Clc1ccc(CNc2nc(SCc3ccccc3Cl)nc3ccccc23)cc1 do in these assays?
Tg IFNy HTS: 30

What do the screens show for `CCN(CC)CC1CCN(c2ncc3ncnc(Nc4ccc(F)c(Cl)c4)c3n2)CC1`?
Tg IFNy HTS: 4

What do the screens show for `CCN1c2cc(C)ccc2-n2cccc2C12CCN(C(=O)Nc1ccc(C)cc1)CC2`?
Tg IFNy HTS: -75*

How did COc1cc(C2N3CCCN2CC3)ccc1OCc1ccccc1 (centres undefined) do in these assays?
Tg IFNy HTS: 162

What do the screens show for `C=CCC(=O)N(Cc1ccccc1OCC)C1CC1`?
Tg IFNy HTS: -5

Results for COc1ccc(CNC(=O)c2ccc(-c3nc(CN4CCc5ccccc54)c(C)o3)cc2)cc1OC ?
Tg IFNy HTS: 142

What do the screens show for `CC(=O)N1CCOCC2(CN(Cc3cnn(C)c3)CCO2)C1` (centres undefined)?
Tg IFNy HTS: 8

What do the screens show for `Cc1ccc2[nH]nc(C(=O)N3CCCC3c3ccc(Cc4ccccc4F)cn3)c2c1` (centres undefined)?
Tg IFNy HTS: -105*

Results for CN(C)CCCN1c2ccccc2CCc2ccc(Cl)cc21 ?
Tg IFNy HTS: -70*!

What do the screens show for `Cc1oc(-c2ccc(NC(=O)COc3ccccc3)cc2)nc1Cn1cccn1`?
Tg IFNy HTS: 56

What do the screens show for `CN(C)S(=O)(=O)N1CC[C@@]2(C[C@H](N3CCCC3=O)CCO2)C1`?
Tg IFNy HTS: -40

What do the screens show for `CC(C)(Oc1ccc2c(c1)CCC2)C(=O)NC1C=CS(=O)(=O)C1` (centres undefined)?
Tg IFNy HTS: 5

How did C(=C\c1cccc(N2CCNCC2)n1)/c1ccccc1 do in these assays?
Tg IFNy HTS: -78*

What do the screens show for `Cc1ccc2c(c1)NC1(CCN(C(=O)Nc3cccc(C(F)(F)F)c3)CC1)c1cccn1-2`?
Tg IFNy HTS: 81

What do the screens show for `C[C@@H]1CN([C@H](C)CO)C(=O)c2cc(NS(=O)(=O)c3cn(C)cn3)ccc2O[C@H]1CN(C)C(=O)Nc1cccc2ccccc12`?
Tg IFNy HTS: -1

Results for Cn1cnc(S(=O)(=O)N2CCCC(N)CC2)c1 (centres undefined) ?
Tg IFNy HTS: -1

Results for CCC12CC3CC(O)(C1)CC(C(=O)NCCc1cc(=O)[nH]c(C)n1)(C3)C2 (centres undefined) ?
Tg IFNy HTS: -6

Results for CO[C@H]1CN(C)C(=O)c2cc(NC(=O)c3nc4ccccc4s3)ccc2OC[C@@H](C)NC[C@H]1C ?
Tg IFNy HTS: -13

What do the screens show for `Cc1cc(C)cc(NC(=O)c2c(O)c3cccnc3n(-c3ccccc3)c2=O)c1`?
Tg IFNy HTS: -2

Results for CN(C)c1ccc(C(=O)NCc2cccnc2)cc1 ?
Tg IFNy HTS: -4

What do the screens show for `CC(=O)O[C@@]12CO[C@@H]1C[C@H](O)[C@@]1(C)C(=O)[C@H](O)C3=C(C)[C@@H](OC(=O)[C@H](O)[C@@H](NC(=O)OC(C)(C)C)c4ccccc4)C[C@@](O)([C@@H](OC(=O)c4ccccc4)C12)C3(C)C` (some centres undefined)?
Tg IFNy HTS: -83*

Results for COc1cc(Br)c(CCC#N)cc1OC ?
Tg IFNy HTS: 85

What do the screens show for `COc1cc(NC(=O)Cc2c(C)noc2C)ccc1-n1nc(C)cc1C`?
Tg IFNy HTS: -9

Results for Cc1onc(-c2c(F)cccc2Cl)c1C(=O)ON=C1C2CC3CC(C2)CC1C3 ?
Tg IFNy HTS: -85*

How did CN(C)C(=O)CC1CC2(CCN(c3ncccn3)CC2)c2ccccc21 (centres undefined) do in these assays?
Tg IFNy HTS: -2

What do the screens show for `CC1CCCN(S(=O)(=O)CCN)C1` (centres undefined)?
Tg IFNy HTS: 10
